Source: PubChem (National Center for Advancing Translational Sciences (NCATS))
12-LOX inh – Primary qHTS assay for inhibitors of human arachidonate 12S-lipoxygenase (ALOX12): Round 2; Polyunsaturated fatty acid lipoxygenase ALOX12 (Homo sapiens), P18054; purified 12hLO, xylenol orange hydroperoxide absorbance; Potency, µM (titrated, usually from 108 µM), inactives show top-dose activity change, negative = inhibition, usual class: inhibitors; 580,000 tested, 1.1% active; further: potency means the concentration at half of the fitted maximal effect; on the % scale 0 is the no-effect control and ±100 the full control effect
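Purified human 12hLO (150 nM final) in 25 mM Hepes, 0.01% Triton X-100, pH 7.0 was preincubated 15 min at room temperature with compound. Then 40 uM arachidonic acid was added, 30 min. Hydroperoxide was read by Fe-XO absorbance ratio 573/405 nm.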
POLI inh – qHTS for Inhibitors of Polymerase Iota | Potency, µM (series often up to 115 µM), without a hit: at the highest dose activity, negative = inhibition, actives largely listed as inhibitors | DNA polymerase iota (Homo sapiens), Q9UNA4 | 390,000 tested, 1% active | Pol iota fluorescent replication assay, 10 min; further: potency means the concentration at half of the fitted maximal effect
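Pol iota at 10 nM preincubated 15 min with compounds at room temperature; reaction started with fluorescent substrate, 50 nM final. Fluorescence read kinetically at 0 and 10 min; buffer-only wells as negative control.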
PI5P4Ka inh – qHTS for Inhibitors of phosphatidylinositol 5-phosphate 4-kinase (PI5P4K); 330,000 tested, 1.2% active; AID 652105, 2013; max response, %; PI5P4Kalpha enzyme, ADP-Glo luminescence, 60 min; hits give low values; Phosphatidylinositol 5-phosphate 4-kinase type-2 alpha (Homo sapiens), P48426; active means max response of -50% or lower; inconclusive means between -30% and -50%; inactive means -30% or higher; further: value at the top dose of about 77 µM; on the % scale 0 is the no-effect control and ±100 the full control effect
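Enzyme plus substrate dispensed, test compounds pinned in, then ATP (5 microM final) added. After 60 min at RT, ADP-Glo reagent 1 for 45 min and reagent 2 for 30 min preceded luminescence imaging.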
POLB inh – qHTS Assay for Inhibitors of DNA Polymerase Beta | P06746 | Pol beta primer extension/strand displacement, fluorescence kinetic | Potency, µM (titrated, usually from 114 µM), for inactives: at the highest dose activity change, negative = inhibition, actives largely listed as inhibitors | 340,000 tested, 1.3% active; further: potency means the concentration at half of the fitted maximal effect; on the % scale 0 is the no-effect control and ±100 the full control effect
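Kinetic readout of DNA synthesis with strand displacement by Pol beta. Compound and 10 nM enzyme sit 15 min at room temperature; 50 nM substrate starts the reaction, read immediately and at 10 min.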
Pol eta inh-1 – qHTS for Inhibitors of Polymerase Eta. 390,000 tested, 1.2% active. Potency, µM (series often up to 114 µM), without a hit: at the highest dose activity change, negative = inhibition, hits mostly inhibitors. recombinant Pol eta, fluorescent DNA replication assay. AID 588591, 2011. DNA polymerase eta (Homo sapiens), Q9Y253; further: potency means the concentration at half of the fitted maximal effect; on the % scale 0 is the no-effect control and ±100 the full control effect
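Fluorescent replication assay: 50 nM final substrate added after a 15 min room-temperature compound preincubation with 10 nM enzyme. Signal taken at 0 min and again at 10 min.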
Pol kappa inh-1 – qHTS for Inhibitors of Polymerase Kappa. DNA polymerase kappa (Homo sapiens), Q9UBT6. AID 588579, 2011. Potency, µM (series often up to 107 µM), without a hit: at the top dose activity, negative = inhibition, actives largely listed as inhibitors. 400,000 tested, 0.53% active. purified Pol kappa, fluorescent DNA synthesis assay, 10 min; further: potency means the concentration at half of the fitted maximal effect; on the % scale 0 is the no-effect control and ±100 the full control effect
Target sequence (Q9UBT6 whole entry, looked up): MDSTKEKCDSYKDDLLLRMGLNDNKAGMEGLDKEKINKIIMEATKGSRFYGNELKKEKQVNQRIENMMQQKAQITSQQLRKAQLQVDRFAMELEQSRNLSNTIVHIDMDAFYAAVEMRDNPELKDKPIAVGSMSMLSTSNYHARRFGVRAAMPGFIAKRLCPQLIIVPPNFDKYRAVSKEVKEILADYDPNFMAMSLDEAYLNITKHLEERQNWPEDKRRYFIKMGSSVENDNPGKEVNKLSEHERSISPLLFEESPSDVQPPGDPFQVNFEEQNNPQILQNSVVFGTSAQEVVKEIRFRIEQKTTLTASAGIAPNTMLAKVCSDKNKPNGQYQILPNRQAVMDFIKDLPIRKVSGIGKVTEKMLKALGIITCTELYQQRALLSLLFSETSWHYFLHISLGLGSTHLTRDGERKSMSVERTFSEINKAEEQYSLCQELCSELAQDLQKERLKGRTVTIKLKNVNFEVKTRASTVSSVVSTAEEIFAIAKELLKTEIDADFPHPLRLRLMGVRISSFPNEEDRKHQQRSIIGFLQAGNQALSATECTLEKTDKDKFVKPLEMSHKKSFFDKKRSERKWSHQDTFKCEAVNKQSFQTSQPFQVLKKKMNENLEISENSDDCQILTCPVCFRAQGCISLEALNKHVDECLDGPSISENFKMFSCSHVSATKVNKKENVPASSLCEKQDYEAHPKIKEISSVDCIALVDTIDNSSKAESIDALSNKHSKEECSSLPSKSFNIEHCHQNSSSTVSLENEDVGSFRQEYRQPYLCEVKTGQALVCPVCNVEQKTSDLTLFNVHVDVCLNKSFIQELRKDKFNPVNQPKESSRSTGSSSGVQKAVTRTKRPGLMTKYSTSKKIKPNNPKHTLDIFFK
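Kinetic fluorescence screen: compound preincubated 15 min RT with 10 nM enzyme; 50 nM substrate (final) initiates; reads at 0/10 min.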
PGK validate – qHTS for inhibitors of Phosphogylcerate Kinase: Hit Validation Screen. shares compounds with Pol kappa inh-1. TbPGK coupled GAPDH assay, Kinase-Glo luminescence. Potency, µM (doses to about 57.5 µM), inactives show at the highest dose activity change, negative = inhibition, usual class: inhibitors. 500 tested, 79% active. AID 686980, 2013; further: potency means the concentration at half of the fitted maximal effect; on the % scale 0 is the no-effect control and ±100 the full control effect; nearly all actives have a fitted effect of over 65% in size
Pol iota confirm – qHTS for Inhibitors of Polymerase Iota: Confirmatory Assay for Cherry-picked Compounds | shares compounds with Pol kappa inh-1 | Pol iota primer extension, TAMRA/BHQ fluorescence | Potency, µM, most hits filed as inhibitors | 1,500 tested, 77% active | AID 720496, 2013; further: potency means the concentration at half of the fitted maximal effect
Pol kappa inh-2 – qHTS for Inhibitors of Polymerase Kappa: Confirmatory Assay for Cherry-picked Compounds. shares compounds with Pol eta inh-1. purified Pol-kappa, fluorescent strand-displacement substrate. Potency, µM, actives largely listed as inhibitors. 920 tested, 76% active. AID 720501, 2013; further: potency means the concentration at half of the fitted maximal effect
Pol eta inh-2 – qHTS for Inhibitors of Polymerase Eta: Confirmatory Assay for Cherry-picked Compounds; 2,600 tested, 64% active; AID 720502, 2013; shares compounds with Pol eta inh-1; Pol eta primer extension, TAMRA/BHQ fluorescence, 10 min; Potency, µM, usual class: inhibitors; further: potency means the concentration at half of the fitted maximal effect
Starred values were filed as active, the others as inactive; i = inactive; ? = inconclusive; · = no result shown; [ ] = remark or other dose. Shown are actives, neighbours in structure and some others; about 2.9% of the full set was active somewhere. Unless noted, the call rests on the fitted dose curve; in most records, active means well fitted curve in the direction sought with a large enough effect; inconclusive means small, poorly fitted or top-dose-only effect, or another doubt; inactive means no such curve, though single readings can be large; an effect the other way counts as inactive or inconclusive.

SMILES	12-LOX inh	POLI inh	PI5P4Ka inh	POLB inh	Pol eta inh-1	Pol kappa inh-1	Pol iota confirm	Pol kappa inh-2	Pol eta inh-2	others
C=CCNCc1ccc(OCC)cc1	-7%	·	·	·	·	·	·	·	·
COC(CNC(=O)C1CCN(S(=O)(=O)c2ccc3nc4c(c(C(=O)O)c3c2)CC(C)CC4)CC1)OC (centres undefined)	-1%	?	-1	-16%	14µM*	?	21*	·	5.4*
O=S(=O)(Nc1nc2ccccc2nc1NC1CC1)c1ccccc1	-14%	·	·	·	·	·	·	·	·
Cc1ccc2nc(/C(C#N)=C/c3ccc(-c4cccc(Cl)c4)o3)[nH]c2c1	24%	79µM*	·	?	89µM*	50µM*	19*	19*	67*
Cc1ccccc1C(=O)NN1C(=O)CSC1=S	-14%	-13%	3	-1%	-5%	-4%	·	·	·
Cc1ccc(SC2=C(Sc3ccc(C)cc3)C(=O)c3ccccc3C2=O)cc1	?	6.3µM*	-15	1%	18µM*	5%	?	·	85*
O=S(=O)(O)c1cc(Cl)cc(N=Nc2ccc(O)cc2O)c1O	45µM*	i	-98*	·	13µM*	-170%	12*	6.7*	43*
Cc1cc(/C=N/Nc2ccc([N+](=O)[O-])cn2)c(C)n1-c1ccc(C(=O)O)cc1	?	18µM*	-84*	?	18µM*	79µM*	?	·	67*
O=C(COc1ccc(/C=N/NC(=O)c2ccccc2O)cc1)Nc1ccccc1	365%	?	-14	18µM*	?	?	·	47*	·	PGK validate=15µM*
NS(=O)(=O)c1ccc(N=Nc2c[nH]c(=O)c(O)c2)cc1	0%	14µM*	-63*	?	22µM*	?	·	·	54*	PGK validate=18µM*
Cc1ccc(S(=O)(=O)Nc2csc(C)c2C(=O)O)cc1	483%	?	?	8.9µM*	18µM*	-44%	67*	·	48*
CCCc1nnc(NC(=S)Nc2ccccc2)s1	-19%	120%	4	1%	-17%	-1%	·	·	·
CCOC(=O)C1(Cc2ccc(OC)cc2)CCN(C(=O)c2cc(C)on2)CC1	9%	-6%	-9	-2%	-9%	3%	·	·	·
C=CCN1C=C2C(=O)C(C)(OC(=O)c3cnc4ccccc4n3)C(=O)C=C2C=C1/C=C/COC (centres undefined)	?	?	-2	·	25µM*	?	?	·	·
Cc1cc(NC(=O)COc2cccc(C)c2C)no1	-30%	12%	1	?	-16%	5%	·	·	·
COC(=O)/C=C(C(=O)OC)/C(=C\C(=O)OC)C(=O)OC	-4%	·	·	·	·	·	·	·	·
O=C1NC2c3c(Cl)sc(Cl)c3C(=O)C2O1 (centres undefined)	40µM*	25µM*	?	·	3.2µM*	?	4.2*	2.7*	6*
O=C(NCNC(=O)Nc1ccccc1)Nc1ccccc1	-21%	·	·	·	·	·	·	·	·
O=C1NC(=S)S/C1=C/c1ccc(N2CCOCC2)o1	·	79µM*	-53*	14µM*	?	?	38*	84*	76*
CC1(C)C(=O)Nc2ccccc2N1C(=O)COC(=O)c1cc(S(C)(=O)=O)ccc1Cl	0%	10%	5	·	-12%	-10%	·	·	·
O=C(/C=C/c1ccccc1)NCc1cccnc1	-17%	157%	-1	-4%	-2%	-11%	·	·	·
Oc1ccc(C2=Nn3c(nnc3-c3ccco3)SC2)cc1O	7.1µM*	2.2µM*	?	4µM*	3.2µM*	20µM*	27*	·	19*	PGK validate=5.8µM*
COc1cc2c(cc1NC(=O)CSc1nc3ccccc3[nH]1)oc1ccccc12	?	45µM*	·	5%	50µM*	?	42*	·	43*
O=C(CSC1=NC2(CCCCC2)N=C1c1cccs1)NCc1ccc(Cl)cc1	-22%	·	·	·	·	·	·	·	·
Nc1c(/C=C2/C=CC(=O)C(O)=C2)c(=O)nc2sc(CC(=O)N3CCCC3)nn12	?	3.2µM*	-56*	7.9µM*	4µM*	?	24*	·	5.4*
Cc1ccc(C)n1-c1cccc(C(=O)O)c1	·	·	·	1µM*	·	·	8.4*	?	0.17*
CO/N=C(/C(=O)N[C@@H]1C(=O)N2C(C(=O)O)=C(CSc3nc(C)c(CC(=O)O)s3)CS[C@H]12)c1csc(N)n1	·	·	·	·	·	-3%[19.4 µM]	·	·	·
COc1cccc2c1NC(C(=O)O)C1CC=CC21 (centres undefined)	·	1µM*	-96*	1.8µM*	2.5µM*	7.9µM*	·	·	·	PGK validate=8.2µM*
